# Test results taken from ChEMBL document CHEMBL3988442, “University of Dundee, Small-Polar-MMV Screening Library” (2021).
# For some assays here: Results with a measured potency or affinity are listed apart.
# Legend:
# Set-up in all cases: scale not given: direction of the effect not stated beside the values
# [1] = target: Protein translocase subunit SecA (Escherichia coli (strain K12)) (UniProt P10408); test: Assay to Identify E. coli SecA ATPase Inhibitors; assay type: functional; conditions: 30 µM
# Sequence of Protein translocase subunit SecA (Escherichia coli (strain K12)) (P10408 whole entry): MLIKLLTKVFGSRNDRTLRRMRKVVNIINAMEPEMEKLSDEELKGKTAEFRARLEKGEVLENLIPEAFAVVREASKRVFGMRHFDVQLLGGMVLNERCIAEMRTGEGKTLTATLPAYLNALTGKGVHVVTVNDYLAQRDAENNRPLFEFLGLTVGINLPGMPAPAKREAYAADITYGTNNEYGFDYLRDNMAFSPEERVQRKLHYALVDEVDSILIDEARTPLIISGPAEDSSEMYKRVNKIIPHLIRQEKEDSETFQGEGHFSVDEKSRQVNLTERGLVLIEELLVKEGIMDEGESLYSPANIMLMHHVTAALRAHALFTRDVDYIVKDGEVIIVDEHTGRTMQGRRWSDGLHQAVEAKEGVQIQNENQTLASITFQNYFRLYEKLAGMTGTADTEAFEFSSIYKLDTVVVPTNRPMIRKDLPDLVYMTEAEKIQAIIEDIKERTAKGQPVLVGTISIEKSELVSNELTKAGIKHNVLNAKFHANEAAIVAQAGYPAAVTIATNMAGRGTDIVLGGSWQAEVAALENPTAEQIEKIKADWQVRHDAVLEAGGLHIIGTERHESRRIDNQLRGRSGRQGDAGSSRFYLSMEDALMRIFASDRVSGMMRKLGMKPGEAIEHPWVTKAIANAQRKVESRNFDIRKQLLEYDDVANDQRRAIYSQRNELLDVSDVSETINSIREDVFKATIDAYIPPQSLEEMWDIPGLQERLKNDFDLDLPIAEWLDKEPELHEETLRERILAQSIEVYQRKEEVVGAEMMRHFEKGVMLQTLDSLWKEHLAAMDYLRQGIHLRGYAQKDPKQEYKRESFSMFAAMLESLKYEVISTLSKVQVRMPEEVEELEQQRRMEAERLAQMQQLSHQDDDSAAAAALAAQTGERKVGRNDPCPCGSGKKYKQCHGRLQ
# [2] = target: T1, Ubiquitin-activating enzyme e1, putative (Leishmania donovani (strain BPK282A1)) (UniProt E9BSI1); test: Leishmania donovani Ubiquitin Activating Enzyme (LdE1); assay type: functional; conditions: 30 µM
# T1 sequence (whole entry): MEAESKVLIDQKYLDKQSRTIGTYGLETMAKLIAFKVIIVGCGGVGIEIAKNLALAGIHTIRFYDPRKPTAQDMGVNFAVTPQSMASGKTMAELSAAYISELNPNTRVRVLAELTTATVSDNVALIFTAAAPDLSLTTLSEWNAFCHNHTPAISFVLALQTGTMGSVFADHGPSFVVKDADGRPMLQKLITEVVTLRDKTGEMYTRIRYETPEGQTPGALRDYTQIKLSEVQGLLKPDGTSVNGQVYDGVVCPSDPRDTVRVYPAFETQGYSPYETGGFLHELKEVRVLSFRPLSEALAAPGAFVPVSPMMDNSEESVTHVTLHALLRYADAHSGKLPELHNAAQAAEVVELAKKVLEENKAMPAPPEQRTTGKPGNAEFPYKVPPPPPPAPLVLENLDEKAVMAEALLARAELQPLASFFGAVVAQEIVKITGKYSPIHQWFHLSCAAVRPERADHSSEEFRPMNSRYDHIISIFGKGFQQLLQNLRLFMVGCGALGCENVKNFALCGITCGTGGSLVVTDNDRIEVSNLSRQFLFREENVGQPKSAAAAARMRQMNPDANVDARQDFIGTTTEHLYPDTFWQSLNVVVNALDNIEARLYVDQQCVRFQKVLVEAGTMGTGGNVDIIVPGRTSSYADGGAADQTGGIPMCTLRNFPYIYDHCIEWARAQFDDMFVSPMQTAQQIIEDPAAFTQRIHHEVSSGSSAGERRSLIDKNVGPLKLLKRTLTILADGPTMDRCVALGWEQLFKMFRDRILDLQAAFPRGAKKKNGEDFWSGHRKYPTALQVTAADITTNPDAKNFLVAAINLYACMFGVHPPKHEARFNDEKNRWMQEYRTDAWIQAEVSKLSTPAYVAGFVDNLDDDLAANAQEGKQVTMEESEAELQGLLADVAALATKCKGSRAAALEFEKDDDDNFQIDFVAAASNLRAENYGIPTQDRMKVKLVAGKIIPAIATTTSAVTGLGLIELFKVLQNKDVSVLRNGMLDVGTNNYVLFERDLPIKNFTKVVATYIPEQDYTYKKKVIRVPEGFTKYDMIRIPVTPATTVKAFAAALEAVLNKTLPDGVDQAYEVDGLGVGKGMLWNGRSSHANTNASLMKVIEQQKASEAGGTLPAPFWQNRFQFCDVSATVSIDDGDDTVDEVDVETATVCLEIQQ
# [3] = target: AMP-activated protein kinase, AMPK (Homo sapiens) (UniProt P54646+O43741+P54619+Q9UGJ0+Q9Y478+Q13131+Q9UGI9); test: AMP-dependent Kinase enzyme assay. An in vitro enzyme assay that detects ADP turnover that is directly proportional to AMPK activity. This uses naive AMPK that is activated during the assay with MK-8722; assay type: functional; conditions: 30 µM
# [4] = target: Sialic acid-binding Ig-like lectin 9 (Homo sapiens) (UniProt Q9Y336); test: Hs-Siglec9 ALPHAscreen SOP 20170721; conditions: 10 µM
# Sequence of Sialic acid-binding Ig-like lectin 9 (Homo sapiens) (Q9Y336 whole entry): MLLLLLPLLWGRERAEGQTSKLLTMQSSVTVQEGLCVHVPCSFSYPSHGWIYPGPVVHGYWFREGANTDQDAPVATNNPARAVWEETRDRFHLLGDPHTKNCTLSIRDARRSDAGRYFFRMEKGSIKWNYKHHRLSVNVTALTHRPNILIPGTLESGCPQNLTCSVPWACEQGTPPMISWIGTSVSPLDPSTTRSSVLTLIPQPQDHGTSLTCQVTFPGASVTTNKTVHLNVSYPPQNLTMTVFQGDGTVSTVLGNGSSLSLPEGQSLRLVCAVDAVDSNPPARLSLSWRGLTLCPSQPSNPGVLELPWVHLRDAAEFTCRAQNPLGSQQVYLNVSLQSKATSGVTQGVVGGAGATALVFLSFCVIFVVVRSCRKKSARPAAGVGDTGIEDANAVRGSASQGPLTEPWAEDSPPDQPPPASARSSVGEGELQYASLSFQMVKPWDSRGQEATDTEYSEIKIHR
# Trypanosoma cruzi = test: Trypanosoma cruzi phosphomannomutase and mannose-1-phosphate guanylyltransferase assay; assay type: functional; conditions: 10 µM
# [5] = target: T2, Arginase-2, mitochondrial (Homo sapiens) (UniProt P78540); test: in vitro enzyme assay to detect the production of urea directly proportional to the activity of Arginase II; assay type: functional; conditions: 33.3 µM; further: in the data most compounds retested in dose-response had high values
# T2 sequence (whole entry): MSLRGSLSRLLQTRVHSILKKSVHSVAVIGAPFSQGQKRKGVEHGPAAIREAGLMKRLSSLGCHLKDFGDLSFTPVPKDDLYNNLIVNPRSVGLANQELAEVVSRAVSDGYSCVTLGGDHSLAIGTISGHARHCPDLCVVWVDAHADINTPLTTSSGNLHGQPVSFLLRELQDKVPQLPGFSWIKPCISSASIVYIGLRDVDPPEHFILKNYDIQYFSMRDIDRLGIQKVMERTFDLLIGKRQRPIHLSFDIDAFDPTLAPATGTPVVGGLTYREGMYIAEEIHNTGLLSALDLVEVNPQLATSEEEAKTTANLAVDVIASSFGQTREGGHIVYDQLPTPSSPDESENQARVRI
# [6] = target: T3, Proteasome subunit beta (Trypanosoma cruzi) (UniProt O96673); test: Trypanosoma cruzi proteasome chymotrypsin-like activity (TcProtChymo) assay.; further: in the data most compounds retested in dose-response had high values; assay type: functional; conditions: 9.37 µM
# T3 sequence (whole entry): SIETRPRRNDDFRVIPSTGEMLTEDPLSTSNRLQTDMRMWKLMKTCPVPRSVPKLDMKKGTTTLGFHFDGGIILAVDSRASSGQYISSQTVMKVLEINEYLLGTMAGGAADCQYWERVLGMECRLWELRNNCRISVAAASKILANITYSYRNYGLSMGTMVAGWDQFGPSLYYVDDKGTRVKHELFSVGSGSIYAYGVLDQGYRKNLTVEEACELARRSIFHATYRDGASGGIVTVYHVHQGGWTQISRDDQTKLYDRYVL
# Homo sapiens = species on record: Homo sapiens; test: To identify inhibition of the IFN signalling (Jak-Stat) pathway via expression of an eGFP reporter gene under the control of an IFN-stimulated response element (ISRE) containing MxA promoter.; assay type: functional; conditions: 30 µM
# [7] = target: T4, Tyrosyl-tRNA synthetase, putative (Trypanosoma cruzi (strain CL Brener)) (UniProt Q4DSP6); test: Trypanosoma cruzi tyrosyl tRNA synthetase (TcYRS) _High Tyrosine SOP; assay type: functional; conditions: 30 µM; further: in the data most compounds retested in dose-response had high values
# T4 sequence (whole entry): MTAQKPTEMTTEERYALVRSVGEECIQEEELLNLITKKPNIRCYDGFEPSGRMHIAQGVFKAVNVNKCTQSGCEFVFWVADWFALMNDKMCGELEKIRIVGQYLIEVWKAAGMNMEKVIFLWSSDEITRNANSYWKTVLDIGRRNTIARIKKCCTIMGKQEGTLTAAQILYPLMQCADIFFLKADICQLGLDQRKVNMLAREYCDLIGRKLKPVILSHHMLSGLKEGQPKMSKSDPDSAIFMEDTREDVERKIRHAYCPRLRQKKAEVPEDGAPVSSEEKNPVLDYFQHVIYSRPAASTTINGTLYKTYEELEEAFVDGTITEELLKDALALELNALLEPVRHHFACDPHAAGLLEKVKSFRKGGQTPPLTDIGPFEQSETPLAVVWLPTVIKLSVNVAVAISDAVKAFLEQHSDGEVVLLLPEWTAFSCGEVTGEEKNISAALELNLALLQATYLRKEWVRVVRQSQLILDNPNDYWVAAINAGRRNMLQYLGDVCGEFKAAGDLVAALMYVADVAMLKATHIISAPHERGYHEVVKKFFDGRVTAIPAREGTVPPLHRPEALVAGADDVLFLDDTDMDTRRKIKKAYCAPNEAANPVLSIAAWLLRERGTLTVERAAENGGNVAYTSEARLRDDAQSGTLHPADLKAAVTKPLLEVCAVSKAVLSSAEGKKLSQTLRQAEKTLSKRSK
# [8] = target: T4, Tyrosyl-tRNA synthetase, putative (Trypanosoma cruzi (strain CL Brener)); test: Trypanosoma cruzi tyrosyl tRNA synthetase (TcYRS) SOP; assay type: functional; conditions: 30 µM
# [9] = target: Chromo domain-containing protein 1 (Saccharomyces cerevisiae (strain ATCC 204508 / S288c) (Baker's yeast)) (UniProt P32657); test: ScCHD-1 Enzyme Inhibition Assay; assay type: functional; conditions: 30 µM; further: in the data most compounds retested in dose-response had high values
# Sequence of Chromo domain-containing protein 1 (Saccharomyces cerevisiae (strain ATCC 204508 / S288c) (Baker's yeast)) (P32657 whole entry, the tested form may be a part): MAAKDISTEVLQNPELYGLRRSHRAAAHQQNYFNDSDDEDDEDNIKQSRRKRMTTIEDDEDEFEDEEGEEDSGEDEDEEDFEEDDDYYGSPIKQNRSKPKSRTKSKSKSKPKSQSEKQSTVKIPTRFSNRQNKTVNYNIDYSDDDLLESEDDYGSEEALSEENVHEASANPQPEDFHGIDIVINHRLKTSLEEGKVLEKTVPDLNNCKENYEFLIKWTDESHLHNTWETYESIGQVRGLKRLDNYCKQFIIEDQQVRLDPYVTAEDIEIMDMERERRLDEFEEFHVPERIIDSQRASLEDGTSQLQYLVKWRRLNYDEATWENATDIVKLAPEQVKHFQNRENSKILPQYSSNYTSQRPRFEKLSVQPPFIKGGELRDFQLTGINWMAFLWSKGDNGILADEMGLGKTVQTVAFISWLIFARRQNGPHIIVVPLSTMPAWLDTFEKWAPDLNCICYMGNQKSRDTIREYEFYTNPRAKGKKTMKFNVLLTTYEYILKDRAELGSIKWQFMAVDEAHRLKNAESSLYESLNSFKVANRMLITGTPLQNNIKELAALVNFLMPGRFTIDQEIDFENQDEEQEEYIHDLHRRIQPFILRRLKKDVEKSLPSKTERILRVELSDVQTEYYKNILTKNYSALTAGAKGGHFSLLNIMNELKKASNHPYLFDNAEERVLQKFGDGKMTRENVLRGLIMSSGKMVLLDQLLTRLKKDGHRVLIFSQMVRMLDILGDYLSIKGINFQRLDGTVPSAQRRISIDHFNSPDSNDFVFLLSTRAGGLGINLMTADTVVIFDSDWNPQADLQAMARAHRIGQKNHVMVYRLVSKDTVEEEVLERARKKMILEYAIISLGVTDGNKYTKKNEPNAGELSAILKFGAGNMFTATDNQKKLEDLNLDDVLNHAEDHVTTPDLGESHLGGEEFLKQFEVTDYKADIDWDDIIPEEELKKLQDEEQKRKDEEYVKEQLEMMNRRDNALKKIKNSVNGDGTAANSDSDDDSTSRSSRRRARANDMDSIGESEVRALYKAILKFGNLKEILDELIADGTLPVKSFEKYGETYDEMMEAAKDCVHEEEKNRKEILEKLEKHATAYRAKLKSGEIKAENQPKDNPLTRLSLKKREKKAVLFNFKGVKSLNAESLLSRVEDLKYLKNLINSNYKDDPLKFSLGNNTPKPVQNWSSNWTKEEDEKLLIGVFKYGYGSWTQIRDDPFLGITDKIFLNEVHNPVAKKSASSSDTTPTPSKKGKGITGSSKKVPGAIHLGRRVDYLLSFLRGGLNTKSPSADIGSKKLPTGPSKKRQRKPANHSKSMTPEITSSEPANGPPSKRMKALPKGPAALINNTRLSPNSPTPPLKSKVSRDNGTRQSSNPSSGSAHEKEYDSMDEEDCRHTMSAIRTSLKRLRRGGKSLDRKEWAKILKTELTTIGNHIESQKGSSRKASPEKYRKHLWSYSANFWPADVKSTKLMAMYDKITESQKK
Structure (SMILES),Percent Effect [1],Percent Effect [2],Percent Effect [3],Percent Effect [4],Percent Effect (Trypanosoma cruzi),Percent Effect [5],Percent Effect [6],Percent Effect (Homo sapiens),Percent Effect [7],Percent Effect [8],Percent Effect [9]
Cc1nccn1C1CCCN(C(=O)c2ccc3c(c2)NC(=O)CO3)C1 (configuration not stated),-3.38%,2.7%,-9.28%,-2.15%,4.43%,-1.2%,14.1%,-3.11%,6.4%,16.1%,-9.9%
CC1CCCN(Cc2csc(-c3ncccn3)n2)CC1 (configuration not stated),-3.33%,-16.2%,-12.5%,18.6%,8.26%,-1.66%,20.5%,29.2%,13.9%,15.8%,2.62%
CNC(=O)C1(CCCc2ccncc2)CCCN1 (configuration not stated),-0.846%,12.2%,14.6%,0.634%,-2.96%,-2.09%,12.3%,1.56%,7.53%,22.1%,-10.5%
Cn1cc(CN2CCCC3(CCN(Cc4cccnc4)C3=O)C2)cn1 (configuration not stated),-0.768%,21.6%,-0.596%,-4.91%,3.81%,7.33%,14%,-9.12%,1.08%,12.8%,1.58%
Cc1ncnc2c1CCN(Cc1ccccn1)CC2,-2.86%,-2.74%,-0.577%,1.97%,-3.57%,-0.798%,1.46%,-16.5%,3.12%,-1.24%,5.72%
Cc1nn(C)c(C)c1NC(=O)CN1CCc2c(nc(C3CC3)n2C)C1,0.84%,-5.41%,0.981%,13.1%,6.76%,-5.71%,4.14%,1.97%,-0.529%,7.32%,-8.76%
Cc1cc(C)n(-c2cc(N3CCN(C(=O)C(C)(C)C)CC3)nc(C)n2)n1,-2.73%,5.33%,-1.22%,6.39%,2.04%,14.1%,3.31%,26.8%,0.546%,3.7%,-5.38%
O=C(CSc1ncccn1)N1C[C@H]2CC[C@@H]1CN(Cc1ccncc1)C2,-4.87%,11%,-5.51%,21%,6.46%,8.64%,12.9%,-3.77%,5.38%,7.5%,-3.96%
COc1ccc(C2=CCN(C(=O)C3CCCN(C(N)=O)C3)CC2)cc1 (configuration not stated),-3.88%,7.89%,4.4%,-4.74%,7.75%,-2.52%,12.9%,2.88%,6.4%,18.5%,-7.24%
COc1cc(CNCCc2cnn(C)c2)cc2c1OCCO2,-5.21%,10.5%,1.71%,15.7%,1.32%,-1.92%,10.2%,0.122%,4.41%,12.2%,-6.6%
O=C(CCc1ccccc1)N1CCn2cc(CN3CCCC3)nc2C1,0.2%,5.2%,-2.41%,2.78%,-1.08%,-3.23%,11.8%,7.71%,12.7%,16.7%,-2.74%
COc1cccc(N2CCN(CC(O)c3cc(C)ccc3C)CC2)c1 (configuration not stated),-1.87%,10.5%,-6.71%,-9.14%,-8.67%,2.37%,18.5%,-5.38%,7.45%,7.79%,-5.09%
CCS(=O)(=O)N1C[C@H]2CCC[C@@]2(COc2ccccn2)C1,-2.05%,12%,-6.57%,2.8%,-0.393%,-6.16%,10.5%,33%,2.12%,5.13%,-1.39%
CCn1cnnc1C1CCN(C(=O)COCCc2ccccc2)CC1,-1.96%,7.79%,0.519%,-7.71%,5%,-5.26%,6.71%,-1.88%,-2.86%,2.35%,-12.8%
COC1COC2(CCN(Cc3ccccc3Cl)CC2)C1 (configuration not stated),-5.82%,1.33%,7.01%,5.98%,-0.982%,2.29%,11.5%,20.8%,-2.12%,5.13%,0.93%
CC(NC(=O)Cc1cccs1)c1nnc2n1CCCCC2 (configuration not stated),-5.37%,10.8%,0.496%,4.55%,1.95%,-1.66%,-7.54%,-0.0451%,3.96%,15.8%,1.56%
OCCn1cc(CN2CCN(CCOc3ccccc3)CC2)cn1,-4.31%,8.11%,-1.96%,0.413%,-4.36%,1.29%,11.3%,3.13%,2.97%,3.66%,-2.48%
O=C(Cc1cccnc1)N1CCC2(CC1)CCN(C1CCOCC1)C2,-5.91%,0%,0.681%,-0.504%,-1.67%,-2.76%,1.83%,15.5%,1.07%,-1.24%,1.45%
Cc1nnc(N2C[C@@H](OCCCn3cccn3)[C@H]3OCCC[C@H]32)s1,-0.829%,5.48%,-5.05%,10.8%,1.79%,-5.19%,24.9%,-5.83%,7.29%,16.1%,-7.05%
Cc1ccc(N2CCN(C(=O)COc3nccc(C)n3)CC2)nn1,-4.66%,21.9%,-13.9%,17.7%,7.44%,6.36%,11.4%,16%,7.53%,17.5%,-9.03%
CC(CCc1ccco1)NC(=O)Nc1cc(C(F)(F)F)c[nH]c1=O (configuration not stated),-8.08%,7.89%,40.7%,3.56%,0.467%,-3.24%,13.1%,17%,7.39%,13.6%,-2%
O=C(Cc1noc2ccccc12)N1CCCC1c1noc(C2CC2)n1 (configuration not stated),0.239%,-2.7%,-6.79%,3.85%,-4.62%,0%,7.39%,86.2%,2.46%,-6.17%,5.86%
